Shown are actives, neighbours in structure and some others; about 2.2% of the full set was active somewhere.
FAS-TE inh = blocks the thioesterase domain of human fatty acid synthase; P49327; recombinant FAS-TE, OMFH fluorogenic substrate, fluorescence endpoint; inhibition, % at 15 µM; actives 0.67% (n = 360,000); AID 602261;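 active = compounds whose normalised, plate-corrected inhibition of enzyme fluorescence in the single-dose primary screen is 50% or more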;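 also: 0% = DMSO with enzyme and 100% = substrate without enzyme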
PLCg1 inh = inhibitors of human phospholipase C gamma1 | P19174 | purified PLC-gamma1, fluorogenic substrate, fluorescence | inhibition, % at 12.2 µM | actives 0.84% (n = 370,000) | AID 720700
Target sequence (P19174 whole entry, looked up): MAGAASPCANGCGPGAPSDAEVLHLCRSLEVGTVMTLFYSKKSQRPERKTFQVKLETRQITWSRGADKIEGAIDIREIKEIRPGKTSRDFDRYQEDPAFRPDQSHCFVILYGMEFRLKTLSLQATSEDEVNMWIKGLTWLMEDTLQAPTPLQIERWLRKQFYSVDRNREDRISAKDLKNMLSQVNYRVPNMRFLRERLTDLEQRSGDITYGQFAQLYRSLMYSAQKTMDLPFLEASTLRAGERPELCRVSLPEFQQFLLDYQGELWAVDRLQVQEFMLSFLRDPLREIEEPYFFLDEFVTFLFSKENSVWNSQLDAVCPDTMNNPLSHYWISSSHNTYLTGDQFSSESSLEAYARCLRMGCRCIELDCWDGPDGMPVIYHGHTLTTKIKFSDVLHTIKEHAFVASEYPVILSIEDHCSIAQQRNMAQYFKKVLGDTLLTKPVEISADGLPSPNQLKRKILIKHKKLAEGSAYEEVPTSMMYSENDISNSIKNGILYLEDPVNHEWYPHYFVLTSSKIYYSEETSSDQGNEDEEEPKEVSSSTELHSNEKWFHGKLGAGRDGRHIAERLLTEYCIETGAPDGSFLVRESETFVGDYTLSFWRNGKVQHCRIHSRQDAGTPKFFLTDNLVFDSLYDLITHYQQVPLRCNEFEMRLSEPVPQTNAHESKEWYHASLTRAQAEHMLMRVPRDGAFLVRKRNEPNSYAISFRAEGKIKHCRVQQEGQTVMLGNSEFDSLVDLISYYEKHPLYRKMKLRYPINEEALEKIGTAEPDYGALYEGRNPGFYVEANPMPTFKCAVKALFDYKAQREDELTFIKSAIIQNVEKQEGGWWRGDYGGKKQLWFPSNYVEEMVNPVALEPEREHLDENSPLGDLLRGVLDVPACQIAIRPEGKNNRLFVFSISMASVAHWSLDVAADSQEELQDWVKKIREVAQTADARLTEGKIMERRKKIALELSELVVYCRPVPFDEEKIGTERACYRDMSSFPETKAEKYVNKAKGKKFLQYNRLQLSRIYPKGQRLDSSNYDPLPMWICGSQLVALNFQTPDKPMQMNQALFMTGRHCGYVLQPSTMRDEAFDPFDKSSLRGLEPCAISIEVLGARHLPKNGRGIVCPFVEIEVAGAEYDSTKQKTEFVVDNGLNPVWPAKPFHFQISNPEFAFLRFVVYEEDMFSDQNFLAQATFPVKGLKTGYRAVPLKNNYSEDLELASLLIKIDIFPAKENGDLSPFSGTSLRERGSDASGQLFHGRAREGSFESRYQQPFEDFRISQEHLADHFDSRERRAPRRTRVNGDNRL
PLCb3 inh = inhibitors of human phospholipase C beta3 | Q01970 | Purified PLC-beta3, fluorogenic substrate, fluorescence | inhibition, % at 12.2 µM | actives 0.18% (n = 370,000) | AID 720704; in the data active = inhibition above about 11%;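 also: 0% = median of compound wells on plate and 100% = full blocker control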
H9c2 protect = myocardial damage modulation in H9c2 cells. H9c2 cardiomyocytes, H2O2 injury protection, ATPLite, 2 h. protection from H2O2 cell death, % at 20 µM. actives 0.63% (n = 360,000). AID 588492;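 active = compounds giving at least 50% protection of heart cells from peroxide-induced death in the single-dose screen, raw or plate-pattern-corrected value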;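 also: 0% = DMSO wells with peroxide and 100% = DMSO wells without peroxide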
PLCgamma1 ctr = PLC-gamma1 inhibition, counter-screen for PLC-beta3 hits. shares compounds with PLCg1 inh. purified PLC-gamma1, fluorogenic substrate, fluorescence. inhibition, % at 12.3 µM. actives 3.1% (n = 3,300)
PLCb3 confirm = confirmation of human PLC-beta3 inhibitors; shares compounds with PLCg1 inh; purified PLC-beta3, fluorogenic substrate fluorescence; inhibition, % at 12.3 µM; actives 1% (n = 3,300); AID 743261; in the data active = inhibition above about 11%
Numbers without * were called inactive; · = no result given. Rule as the data show it, unless noted: active = inhibition above about 9.5%; inactive = the rest.

SMILES | FAS-TE inh | PLCg1 inh | PLCb3 inh | H9c2 protect | PLCgamma1 ctr | PLCb3 confirm
O=c1[nH]c2ccccc2c(=O)n1-c1ccc(Cl)cc1Cl | -3.6 | -0.1 | 11.2* | 3.5 | -6.1 | 14.2*
NS(=O)(=O)c1nc[nH]c1[N+](=O)[O-] | -2.0 | 11.3* | -1.5 | -0.6 | 1.6 | -4.8
O=c1[nH]c(=S)n(Cc2ccc(F)cc2)c(O)c1C=NCc1cccnc1 | -6.9 | 10.9* | 0.4 | 8.3 | -1.2 | 0.1
C[C@]12CCC(=O)C=C1CC[C@@H]1C2CC[C@]2(C)C(=O)CCC12 (some centres undefined) | -3.3 | 13.7* | 3.5 | -3.3 | -3.7 | -4.7
Cc1sc2ncn(CC(=O)N3CCC4(CC3)OCCO4)c(=O)c2c1C | 6.1 | -0.8 | 2.6 | 8.0 | · | ·
O=C1CC(=O)N(Cc2ccccc2)C(=O)N1 | -5.4 | 16.1* | 2.1 | 2.2 | -1.7 | -1.6
O=S(=O)(c1ccccc1)C1CN1c1c(F)c(F)c(F)c(F)c1F (centres undefined) | -0.7 | 0.5 | 1.8 | · | · | ·
CN(C)CC1CSCCC1(O)c1ccc(Cl)cc1 (centres undefined) | -2.1 | 1.2 | 3.5 | -2.2 | · | ·
O=C(Cn1cnc2sc3c(c2c1=O)CCCC3)NCCC(=O)N1CCC2(CC1)OCCO2 | -3.3 | 9.7* | 0.3 | 1.0 | -9.7 | -3.7
COc1cc(C(c2c(C)[nH]n(-c3ccccc3)c2=O)c2c(C)[nH]n(-c3ccccc3)c2=O)cc(OC)c1OC | -3.2 | 22.1* | -23.5 | -1.7 | 2.3 | 0.4
COc1ccccc1OCCCn1cc(C(=O)C2CC2)c2ccccc21 | 20.2 | -1.2 | -8.4 | 6.0 | · | ·
Cc1cccc(CS(=O)(=O)Cc2ccc(C(=O)N3CCC4(CC3)OCCO4)o2)c1 | -5.1 | 13.8* | 11.4* | 8.3 | -5.6 | -3.4
OC1CN2CCCC(O)C2C1O (centres undefined) | · | 1.1 | 6.0 | · | · | ·
CCC(C)C1NC(=O)C(NC(=O)C(CC(C)C)N(C)C(=O)C2CCCN2C(=O)C(C)O)C(C)OC(=O)C(Cc2ccc(OC)cc2)N(C)C(=O)C2CCCN2C(=O)C(CC(C)C)NC(=O)[C@H](C)C(=O)[C@H](C(C)C)OC(=O)CC1O (some centres undefined) | 8.2 | 18.4* | 7.2 | 10.8 | -4.4 | 0.2
COC(=O)C(O)(c1c(C)[nH]n(-c2ccccc2)c1=O)C(F)(F)F (centres undefined) | -3.8 | 9.2 | 6.5 | -9.8 | · | ·
COc1ccccc1OCCCn1cc(C(C)=O)c2ccccc21 | 1.3 | 12.7* | -3.0 | -7.8 | -4.2 | -7.7
CN(C)CC1CSCCC1(O)c1ccccc1Cl (centres undefined) | -7.1 | 9.9* | 7.7 | 4.3 | -4.5 | -1.0
COC(=O)C1=C(c2cccc(OCc3ccccc3)c2)C[C@@H]2CC[C@H]1N2C(=O)NCc1ccccc1C(F)(F)F | 18.4 | 0.5 | 1.1 | -5.7 | · | ·
CN(C)CC#CCC(O)(c1ccccc1)C1CCCC1 (centres undefined) | -8.9 | 5.8 | 12.8* | -1.4 | -7.8 | -3.3
CCN(CC)CCN=C(C)c1c(O)n(-c2ccccc2OC)c(=O)[nH]c1=O | -4.5 | -5.2 | -1.1 | -6.8 | · | ·
Cc1cccc(-n2c(O)c(C)c(=O)[nH]c2=S)c1 | -8.1 | -2.7 | -0.1 | 0.5 | · | ·
CC(C)C(=O)N1CCN(CCN=Cc2c(O)n(C)c(=O)n(C)c2=O)CC1 | -1.6 | 11.0* | 4.2 | 12.4 | -1.1 | -0.5
CC12CC[C@H]3[C@@H](CCC4(O)C[C@H](O)CCC34/C=N/NC(=O)c3ccccc3F)C1(O)CCC2C1=CC(=O)OC1 (some centres undefined) | -5.6 | 13.0* | 7.6 | 4.2 | -9.3 | -4.2
COC(=O)C12OCC34C(CC5C(C)=C(O)C(=O)CC5(C)C3C(O)C1O)OC(=O)C(OC(=O)/C=C(\C)C(C)C)C24 (centres undefined) | -6.5 | 13.1* | 8.2 | -1.6 | -5.6 | -1.7
CCC(=O)N1CCN(CCN=Cc2c(O)n(C)c(=O)n(C)c2=O)CC1 | -7.4 | -3.0 | -1.4 | -2.1 | · | ·
O=C(COc1ccccc1)N1CCN(CC2CC3C=CC2C3)CC1 (centres undefined) | -2.8 | 16.0* | 1.3 | -3.4 | -4.7 | 0.3
O=C1COc2ccc(C(=O)COC(=O)Cc3ccccc3)cc2N1 | -0.3 | -6.9 | -12.3 | 14.0 | · | ·
Cc1ccc(S(=O)(=O)N2Cc3cc(-c4ccccc4)ccc3-n3nncc3C2)cc1 | 4.6 | -0.9 | 1.4 | -0.8 | · | ·

Screening results deposited in PubChem by several laboratories.
